Source: PubChem (National Center for Advancing Translational Sciences (NCATS))
CHX counter = counter-screen hit for Shiga toxin inhibitors, cycloheximide | cell reporter, cycloheximide protein synthesis inhibition counterscreen | AID 2314 | max response, % | hit rate 12% among 300,000; in the data active = max response mostly above about 13%, no sharp cut-off; inactive = mostly below about 14%; also: read at 38.3 µM for the half of the compounds with a filed dose
Pf growth 48h = inhibits P. falciparum growth in the first generation, 48 h; hit rate 5.9% among 310,000; Potency, µM (series often up to 28.7 µM), most hits filed as inhibitors; AID 504832; P. falciparum luciferase growth in erythrocytes, 48 h
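In quantitative HTS format, infected erythrocytes bearing luciferase-reporter parasites were treated for a single generation at 37 C. Luminescence after adding detection reagent served as the growth measure.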
Pf growth 96h = P. falciparum growth inhibition at 96 hours. P. falciparum luciferase reporter growth, 96 h. Potency, µM (top dose mostly 28.7 µM), most hits filed as inhibitors. hit rate 6.9% among 320,000. AID 504834
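P. falciparum expressing integrated firefly luciferase, in erythrocytes at 2% hematocrit, 0.05% parasitemia, incubated with compounds 96 h at 37 C, 5% CO2. Growth inhibition read as loss of luminescence; two-generation exposure targets delayed-death apicoplast inhibitors.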
Shiga toxin inh = Shiga toxin inhibition; inhibition, % at 38.7 µM; AID 2315; Vero cells, Shiga toxin protein synthesis inhibition reporter; hit rate 9.2% among 290,000; in the data active = inhibition mostly above about 28%, no sharp cut-off; inactive = mostly below about 43%
HCMV inh = blocks human cytomegalovirus replication; AID 1259415; HFF cells, HCMV-luciferase reporter, 72 h; stronger effect = lower value; activity change, negative = inhibition, % at 57.5 µM; hit rate 4.5% among 410,000; in the data active = activity change below about -60%; inconclusive = no clear call, values can overlap the other calls; inactive = above about -39%
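Compounds were evaluated in HFFs infected with an HCMV luciferase reporter virus (MOI 1 PFU/cell). Luciferase in lysates collected 72 h post infection served as the replication measure.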
Large screens that a line does not name were inactive; ! = repeats disagree. Compounds with a hit are over-represented: about 20% of the library has one in this group of screens. Unless noted, calls follow the shape of the dose curve; as a rule, active = well fitted inhibition curve with a large enough effect; inconclusive = small, poorly fitted or top-dose-only effect, or another doubt; inactive = no such curve, though single readings can be large or run the other way.

COc1cccc(NC(=O)CSc2ccc(-c3sc(C)nc3C)nn2)c1	Pf growth 48h inconclusive, Pf growth 96h inconclusive
NC(=O)c1ccc(SCC(=O)OCC(=O)NCC2CCCCC2)c([N+](=O)[O-])c1	none (no result: CHX counter, Shiga toxin inh)
O=C(O)c1ccc(CSc2nnc(COc3ccc(Cl)cc3Cl)o2)cc1	Pf growth 96h 2.62µM (no result: Pf growth 48h)
CC1CCCN(S(=O)(=O)c2ccc3c(c2)n(C)c(=O)c(=O)n3C)C1 (configuration not stated)	none
C[C@H](NC(=O)[C@@H]1CCC(=O)N1Cc1ccco1)c1ccccc1	none
COc1ccc(CN(C)C2c3ccccc3-c3ccccc32)cc1	Pf growth 48h inconclusive, Pf growth 96h 12µM, HCMV inh inconclusive
COc1ccc(C=O)cc1OC(=O)C1(C)Cc2ccccc2C(=O)O1 (configuration not stated)	none
Cc1ccc(C)c(S(=O)(=O)N2CCN(C(=O)CSc3ccccc3F)CC2)c1	Pf growth 48h inconclusive, Pf growth 96h 14.7µM
COC(=O)[C@]1(C#N)CC(=O)N([C@H](c2ccccc2)[C@H](O)c2ccccc2)[C@@H]1c1ccccc1	none (no result: CHX counter, Pf growth 48h, Pf growth 96h, Shiga toxin inh)
CCCCC[C@H](O)/C=C/C1C(=O)C=C[C@H]1C/C=C\CCCC(=O)OC (some centres not stated)	HCMV inh -110 (no result: CHX counter, Pf growth 48h, Pf growth 96h, Shiga toxin inh)
Cc1nonc1C1CCCN1Cc1nc(-c2ccccc2Cl)oc1C (configuration not stated)	Pf growth 48h inconclusive
O=C(c1ccc(-c2cccc([N+](=O)[O-])c2)o1)N1CCN(c2ccc([N+](=O)[O-])cc2)CC1	Pf growth 48h inconclusive, Pf growth 96h inconclusive, HCMV inh -61 (no result: CHX counter, Shiga toxin inh)
CCCSc1nnc(NC(=O)c2ccco2)s1	CHX counter 24, Shiga toxin inh 109
CC(Sc1nnc(-c2ccco2)n1C)C(=O)Nc1nccs1 (configuration not stated)	Pf growth 48h inconclusive, Pf growth 96h 5.2µM (no result: CHX counter, Shiga toxin inh)
O=C(NCCN1CCC(n2c(=O)[nH]c3ccccc32)CC1)c1cccc(Cl)c1	none (no result: CHX counter, Pf growth 48h, Pf growth 96h, Shiga toxin inh)
CN(CC(=O)Nc1ccc(Cl)c(C(F)(F)F)c1)C(=O)/C=C/c1cccs1	Pf growth 48h inconclusive, Pf growth 96h inconclusive (no result: CHX counter, Shiga toxin inh)
Cc1c(C(=O)Nc2cnccn2)oc2ccccc12	CHX counter 28, Pf growth 48h inconclusive, Pf growth 96h inconclusive, Shiga toxin inh 61
O=C(CC1CC2CCC1C2)Nc1nc(-c2ccccn2)cs1 (configuration not stated)	CHX counter 46.4, Pf growth 48h 2.62µM, Pf growth 96h 4.65µM, Shiga toxin inh 78.4
CCc1ccc(CNCc2cccs2)cc1	CHX counter 29, Shiga toxin inh 55
CCCCCSc1nncc(=O)[nH]1	none
O=C(COc1ccc(S(=O)(=O)N2CCOCC2)cc1)NCc1ccccn1	none
COc1ccc(S[C@]2(c3nc(C)no3)CC(=O)N(C(=O)CCc3ccccc3)[C@@H]2c2ccc(OC)cc2)cc1	none (no result: CHX counter, Pf growth 48h, Pf growth 96h, Shiga toxin inh)
CCCN1CCN(C(=O)CCc2nnc3ccc(N4CCN(c5cccc(OC)c5)CC4)nn23)CC1	Pf growth 48h 10µM
CNC(=O)/C(C#N)=C/c1cccc(Oc2ccccc2)c1	CHX counter 42.0, Shiga toxin inh 64.0
Cc1ccc2cc(C3C(C#N)=C(N)Oc4c3ccc3cccnc43)c(=O)[nH]c2c1 (configuration not stated)	Pf growth 48h inconclusive, Pf growth 96h 2.6µM, HCMV inh -103
Cc1nc(C)c(-c2csc(Nc3ccc(C(=O)O)c(O)c3)n2)s1	Pf growth 96h inconclusive
CN1CCN(c2ccccc2NC(=O)c2ccc(N3CCCCC3)c([N+](=O)[O-])c2)CC1	Pf growth 48h 13µM, Pf growth 96h inconclusive
CC1CCCC(C)N1/N=C/c1c[nH]c2ccc(Br)cc12 (configuration not stated)	Pf growth 48h inconclusive, Pf growth 96h inconclusive, HCMV inh -78
COc1ccc(NC(=O)CN(C)S(=O)(=O)c2cccc3cccnc23)cc1	HCMV inh -66 (no result: Pf growth 48h)
Cc1cccc(C(=O)N2CCCC(N3CCN(Cc4ccc5c(c4)OCO5)CC3)C2)n1 (configuration not stated)	CHX counter 24.7, Pf growth 96h inconclusive
Cc1nc(NC(=O)c2ccco2)sc1C(=O)O	none
CSc1nnc([C@@H](N)Cc2ccccc2)o1	Pf growth 96h inconclusive
CN(C)C(=O)CCc1ccc2c3c([nH]c2c1)[C@]1(CCC2CCCC2)[C@@H](C(=O)N2CCOCC2)C[C@H](CC(=O)NCCC2=CCCCC2)C(=O)N1CC3	none (no result: CHX counter, Pf growth 48h, Pf growth 96h, Shiga toxin inh)
O=C(COC(=O)c1ccco1)NC1CCCCC1	CHX counter 22.3 (no result: Pf growth 96h)
Cn1c(=O)c2c(nc(CN3CCN(c4ccccc4)CC3)n2CCCc2ccccc2)n(C)c1=O	none (no result: CHX counter, Pf growth 48h, Pf growth 96h, Shiga toxin inh)
CN1[C@@H]2CC(OC(=O)[C@@H](CO)c3ccccc3)C[C@@H]1[C@H]1O[C@H]12 (some centres not stated)	Pf growth 96h inconclusive (no result: CHX counter, Shiga toxin inh, HCMV inh)
COc1ccc(Nc2oc(-c3ccc(Cl)cc3)nc2C#N)cc1	CHX counter 30, Shiga toxin inh 84
